High-throughput results: PubChem BioAssay, The Scripps Research Institute Molecular Screening Center
CHRM1 antagonist: antagonists of human M1 muscarinic receptor | inhibition, % at 3 µM | 360,000 tested, 1.3% active | AID 588852 | P11229 | CHO-K1 hM1, Fluo-8 calcium fluorescence, ACh EC80 antagonist;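 active = percent inhibition above its own plate's cutoff, namely the mean of that plate's compound wells plus 3 SD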;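 note: peak over basal fluorescence ratio during 140 s after agonist addition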
Target sequence (P11229 whole entry, looked up): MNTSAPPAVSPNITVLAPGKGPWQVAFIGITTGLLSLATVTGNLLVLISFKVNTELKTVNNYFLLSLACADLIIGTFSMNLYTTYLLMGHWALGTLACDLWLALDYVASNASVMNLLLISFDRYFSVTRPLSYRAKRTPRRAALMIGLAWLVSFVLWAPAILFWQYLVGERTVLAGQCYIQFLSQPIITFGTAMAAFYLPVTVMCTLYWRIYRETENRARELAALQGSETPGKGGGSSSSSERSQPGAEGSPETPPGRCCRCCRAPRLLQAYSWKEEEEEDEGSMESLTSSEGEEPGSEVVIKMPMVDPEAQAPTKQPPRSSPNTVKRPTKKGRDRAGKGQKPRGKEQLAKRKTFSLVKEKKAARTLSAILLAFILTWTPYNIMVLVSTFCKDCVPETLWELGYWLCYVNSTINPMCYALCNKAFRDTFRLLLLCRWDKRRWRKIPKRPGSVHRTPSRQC
CHRM1 agonist: agonists of human M1 muscarinic receptor; CHO-K1 hM1, Fluo-8 calcium fluorescence, agonist mode; 0% DMSO, 100% acetylcholine EC100; activation, % at 3 µM; 360,000 tested, 0.33% active; AID 588814;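 active = activation above the run's mean compound activation plus 3 SD, cut at about 16% in these data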;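 note: peak over basal fluorescence ratio within a 140 s kinetic read after compound addition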
CHO-K1 Ca antag: nonselective inhibitor or artifact in parental CHO-K1 cells. 360,000 tested, 0.6% active. inhibition, % at 3 µM. ATP-induced calcium, Fluo-8 fluorescence;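 active = inhibition above a per-plate cutoff, the plate's mean sample inhibition plus 3 SD, cut at about 24% in these data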
M1 ag parental: M1 agonist counterscreen hit in parental CHO-K1 cells. Fluo-8 calcium fluorescence; scaled to maximal ATP response, vehicle zero. activation, % at 3 µM. 360,000 tested, 0.48% active. AID 602248; in the data active = activation above about 15%;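 note: untransfected CHO-K1 host cells lacking M1 receptor as counterscreen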
M1 PAM: positive allosteric modulators of human M1 muscarinic receptor; 360,000 tested, 0.088% active; P11229; activation, % at 3 µM; CHO-K1 hM1, Fluo-8 calcium fluorescence, ACh EC20; 0% = ACh EC20, 100% = maximal ACh; in the data active = activation above about 19%, passing the limit was not always enough
CHO-K1 Ca PAM: M1 PAM counterscreen hit in parental CHO-K1 cells; 360,000 tested, 0.02% active; ATP EC20, Fluo-8 calcium fluorescence; 0% at ATP EC20, 100% at ATP max; activation, % at 3 µM; AID 602247;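 active = activation above the run cutoff, the mean activation of all test compounds plus 3 SD, cut at about 40% in these data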;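 note: peak over basal fluorescence ratio in a 140 s read after ATP addition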
A number is an active result. Most compounds without a hit are left out; they make up all but 2.4% or so of the library.

What do the screens show for `COc1ccc2nc(C)cc(NCc3ccc(F)cc3)c2c1`?
CHRM1 antagonist: 29; CHRM1 agonist: inactive; CHO-K1 Ca antag: inactive; M1 ag parental: inactive; M1 PAM: inactive; CHO-K1 Ca PAM: inactive

How did O=C(CN1CCOCC1)N1c2ccccc2Sc2ccc(Cl)cc21 do in these assays?
CHRM1 antagonist: inactive; CHRM1 agonist: inactive; CHO-K1 Ca antag: inactive; M1 ag parental: inactive; M1 PAM: inactive; CHO-K1 Ca PAM: inactive

What do the screens show for `O=S(=O)(c1ccccc1)C1CON(Cc2ccccc2)C1c1ccccc1` (configuration not stated)?
CHRM1 antagonist: inactive; CHRM1 agonist: inactive; CHO-K1 Ca antag: 36; M1 ag parental: inactive; M1 PAM: inactive; CHO-K1 Ca PAM: inactive

Results for CN(c1ccc(C(=O)NCCSCc2ccccc2)cc1)S(=O)(=O)c1ccccc1 ?
CHRM1 antagonist: inactive; CHRM1 agonist: inactive; CHO-K1 Ca antag: 24; M1 ag parental: inactive; M1 PAM: inactive; CHO-K1 Ca PAM: inactive

Results for OC1(c2cccc(C(F)(F)F)c2)CCN(c2ncnc3c2[nH]c2ccc(F)cc23)CC1 ?
CHRM1 antagonist: 35.9; CHRM1 agonist: inactive; CHO-K1 Ca antag: inactive; M1 ag parental: inactive; M1 PAM: inactive; CHO-K1 Ca PAM: inactive

Results for COC(=O)C1CCCCN1C(=O)c1cc(COc2cccc3cccnc23)on1 (configuration not stated) ?
CHRM1 antagonist: inactive; CHRM1 agonist: inactive; CHO-K1 Ca antag: inactive; M1 ag parental: inactive; M1 PAM: inactive; CHO-K1 Ca PAM: inactive

What do the screens show for `COc1ccc(S(=O)(=O)N2CCOCC2)cc1Br`?
CHRM1 antagonist: inactive; CHRM1 agonist: inactive; CHO-K1 Ca antag: inactive; M1 ag parental: inactive; M1 PAM: inactive; CHO-K1 Ca PAM: inactive

What do the screens show for `Cn1c(=O)n(Cc2ccc(F)cc2)c(=O)c2c1nc1n2CCN1Cc1ccco1`?
CHRM1 antagonist: inactive; CHRM1 agonist: inactive; CHO-K1 Ca antag: inactive; M1 ag parental: inactive; M1 PAM: inactive; CHO-K1 Ca PAM: inactive

What do the screens show for `O=C(CCS(=O)(=O)c1ccc(Br)cc1)NCc1ccco1`?
CHRM1 antagonist: inactive; CHRM1 agonist: inactive; CHO-K1 Ca antag: inactive; M1 ag parental: inactive; M1 PAM: inactive; CHO-K1 Ca PAM: inactive

How did CCNCC(=O)N1c2ccccc2CCc2ccc(NC(=O)OC(C)C)cc21 do in these assays?
CHRM1 antagonist: inactive; CHRM1 agonist: inactive; CHO-K1 Ca antag: inactive; M1 ag parental: inactive; M1 PAM: inactive; CHO-K1 Ca PAM: inactive

What do the screens show for `Cc1cccc(NS(=O)(=O)c2ccc(C(=O)NCC(c3ccccc3)N(C)C)cc2)c1C` (configuration not stated)?
CHRM1 antagonist: 26.6; CHRM1 agonist: inactive; CHO-K1 Ca antag: inactive; M1 ag parental: inactive; M1 PAM: inactive; CHO-K1 Ca PAM: inactive

How did CCOc1ccc(NC(=O)c2ccc(NC(=O)c3ccccc3Br)cc2)cc1 do in these assays?
CHRM1 antagonist: inactive; CHRM1 agonist: inactive; CHO-K1 Ca antag: 30; M1 ag parental: inactive; M1 PAM: inactive; CHO-K1 Ca PAM: inactive

What do the screens show for `Cc1ccc(C(C)(C)C)c(OCCN2CCCC2)c1`?
CHRM1 antagonist: 67; CHRM1 agonist: inactive; CHO-K1 Ca antag: inactive; M1 ag parental: inactive; M1 PAM: inactive; CHO-K1 Ca PAM: inactive

What do the screens show for `CC1/C(=N/O)CC(c2ccccc2)NC1c1ccccc1` (configuration not stated)?
CHRM1 antagonist: inactive; CHRM1 agonist: inactive; CHO-K1 Ca antag: inactive; M1 ag parental: inactive; M1 PAM: inactive; CHO-K1 Ca PAM: inactive

What do the screens show for `S=C(Nc1cccc2ccccc12)NN1CCCCCC1`?
CHRM1 antagonist: 41; CHRM1 agonist: inactive; CHO-K1 Ca antag: inactive; M1 ag parental: inactive; M1 PAM: inactive; CHO-K1 Ca PAM: inactive

How did CN(Cc1nccs1)C(=O)c1cc(COc2cccc3cnccc23)on1 do in these assays?
CHRM1 antagonist: inactive; CHRM1 agonist: inactive; CHO-K1 Ca antag: inactive; M1 ag parental: 16.2; M1 PAM: inactive; CHO-K1 Ca PAM: inactive

What do the screens show for `CC(=O)Nc1sc(C)c(C)c1C(=O)OCC(=O)Nc1cccc(C)c1`?
CHRM1 antagonist: inactive; CHRM1 agonist: inactive; CHO-K1 Ca antag: inactive; M1 ag parental: inactive; M1 PAM: inactive; CHO-K1 Ca PAM: inactive

Results for COc1cccc(C(=O)N2CCN(c3ccc(N4CCOCC4)nn3)CC2)c1 ?
CHRM1 antagonist: inactive; CHRM1 agonist: inactive; CHO-K1 Ca antag: inactive; M1 ag parental: inactive; M1 PAM: inactive; CHO-K1 Ca PAM: inactive

How did Cc1ccccc1C(=O)Nc1cccc(NC(=S)NC(=O)c2cccs2)c1 do in these assays?
CHRM1 antagonist: inactive; CHRM1 agonist: inactive; CHO-K1 Ca antag: inactive; M1 ag parental: inactive; M1 PAM: inactive; CHO-K1 Ca PAM: inactive

What do the screens show for `CC(=O)c1ccccc1OCCCN1CCCCC1`?
CHRM1 antagonist: 38; CHRM1 agonist: inactive; CHO-K1 Ca antag: inactive; M1 ag parental: inactive; M1 PAM: inactive; CHO-K1 Ca PAM: inactive

Results for O=C(COc1ccc2ccccc2c1)N1CCNCC1 ?
CHRM1 antagonist: inactive; CHRM1 agonist: inactive; CHO-K1 Ca antag: inactive; M1 ag parental: inactive; M1 PAM: inactive; CHO-K1 Ca PAM: inactive

Results for O=C(Nc1ccccc1)Nc1ccc(-n2ccc(C(F)(F)F)n2)cc1 ?
CHRM1 antagonist: 68; CHRM1 agonist: inactive; CHO-K1 Ca antag: 26; M1 ag parental: 17; M1 PAM: inactive; CHO-K1 Ca PAM: inactive

How did COc1ccc(-c2nnc(-c3ccc(N(C)C)cc3)o2)cc1 do in these assays?
CHRM1 antagonist: inactive; CHRM1 agonist: inactive; CHO-K1 Ca antag: inactive; M1 ag parental: inactive; M1 PAM: inactive; CHO-K1 Ca PAM: inactive

Results for Cc1ccc(-n2c(-c3cccnc3)n[nH]c2=S)c(C)c1 ?
CHRM1 antagonist: inactive; CHRM1 agonist: inactive; CHO-K1 Ca antag: 26.3; M1 ag parental: inactive; M1 PAM: inactive; CHO-K1 Ca PAM: inactive

How did CC(=O)c1cccc(NC(=O)c2ccc(OCc3c(C)noc3C)cc2)c1 do in these assays?
CHRM1 antagonist: inactive; CHRM1 agonist: inactive; CHO-K1 Ca antag: inactive; M1 ag parental: inactive; M1 PAM: inactive; CHO-K1 Ca PAM: inactive

Results for CN(Cc1ccccc1)C(=S)Nc1ccc(OC(F)F)cc1 ?
CHRM1 antagonist: inactive; CHRM1 agonist: inactive; CHO-K1 Ca antag: inactive; M1 ag parental: inactive; M1 PAM: inactive; CHO-K1 Ca PAM: inactive

How did Cn1c(N)c(C(=O)COC(=O)c2cccc(S(=O)(=O)N3CCCCC3)c2)c(=O)n(C)c1=O do in these assays?
CHRM1 antagonist: inactive; CHRM1 agonist: inactive; CHO-K1 Ca antag: 29.3; M1 ag parental: inactive; M1 PAM: inactive; CHO-K1 Ca PAM: inactive

How did C=C1CC(C(=O)N/N=C/c2ccc(O)cc2)C1 do in these assays?
CHRM1 antagonist: inactive; CHRM1 agonist: inactive; CHO-K1 Ca antag: 25; M1 ag parental: inactive; M1 PAM: inactive; CHO-K1 Ca PAM: inactive

Results for CC1=CC(C)(C)N(C(=O)CN2C(=O)CCC2=O)c2ccccc21 ?
CHRM1 antagonist: inactive; CHRM1 agonist: inactive; CHO-K1 Ca antag: inactive; M1 ag parental: inactive; M1 PAM: inactive; CHO-K1 Ca PAM: inactive
